{"source": "PubChem BioAssay AID540276", "about": "(National Center for Advancing Translational Sciences (NCATS), 2011)", "note": "Several values for one entry are separate records, joined by “and”; a condition that tells them apart may be missing. Identical values can stand only once. The whole screen tested about 300,000 compounds, of which about 5,400 (1.8%) were called active. A call without a number means that no potency is given here. About 28% were inconclusive and are not listed. The call rests on the fitted dose curve; tested in HEK293 cells. Many of the other results were omitted from the sample, so actives are more common in it than they were. Potency means the concentration at half of the fitted maximal effect.", "data": [{"assay": "qHTS for inhibitors of binding or entry into cells for Marburg Virus", "conditions": "Marburg virus pseudotyped entry inhibition, cell reporter; series mostly up to 37.8 µM", "values": [{"smiles": "COc1cc(OC)cc(C(=O)Nc2nnc(SCC(=O)NCC3CCCO3)s2)c1", "note": "(stereo unspecified)", "Potency": "inactive"}, {"smiles": "CCN(CCCNC(=O)CSc1cc(=O)n(C)c2cc(Cl)ccc12)Cc1ccccc1", "Potency": "11.2 µM (active)"}, {"smiles": "CCOC(=O)c1ccc(NC(=O)CSc2ncccn2)cc1", "Potency": "inactive"}, {"smiles": "COc1ccc(Cl)cc1NC(=O)CN1CCN(C(=O)N2CCOCC2)CC1", "Potency": "inactive"}, {"smiles": "COc1cc2[nH]c(O)c(C=O)c2cc1OC", "Potency": "inactive"}, {"smiles": "CCOc1ccc(CCNC(=O)COC(=O)c2c(OC)cccc2OC)cc1OCC", "Potency": "inactive"}, {"smiles": "Cc1cc(NC(=O)CSc2ncc(C(F)(F)F)cc2Cl)no1", "Potency": "inactive"}, {"smiles": "CC(OC(=O)c1ccc(Cl)cc1O)C(=O)NCCC1=CCCCC1", "note": "(stereo unspecified)", "Potency": "inactive"}, {"smiles": "O=C(O)CCCc1ccccc1", "Potency": "inactive"}, {"smiles": "N/C(=N\\OC(=O)Nc1ccc(Cl)c(Cl)c1)c1ncc(C(F)(F)F)cc1Cl", "Potency": "inactive"}, {"smiles": "O=C(NCCc1ccccc1)c1c[nH]c2ccc(F)cc2c1=O", "Potency": "inactive"}, {"smiles": "CCn1c(SCC(=O)NC2CCCC2)nnc1-c1ccoc1C", "Potency": "inactive"}, {"smiles": "COc1cc(/C=N\\Nc2nc(-c3cccs3)c(NC(C)=O)s2)ccc1O", "Potency": "inactive"}, {"smiles": "Cc1cccc(-n2c(SCC(N)=O)nc3c(c2=O)C2(CCCCC2)Cc2ccccc2-3)c1", "Potency": "4.47 µM (active)"}, {"smiles": "CCOc1ccc2nc(N(CCN(C)C)C(=O)c3ccc4ccccc4c3)sc2c1", "Potency": "inactive"}, {"smiles": "CC1(c2ccccc2)NC(=O)N(CC(=O)Nc2cc(Cl)ccc2N2CCOCC2)C1=O", "note": "(stereo unspecified)", "Potency": "inactive"}, {"smiles": "CN(C)C(=O)CCc1ccc2c3c([nH]c2c1)[C@]1(CCC2CCCC2)[C@@H](C(=O)N2CCOCC2)C[C@H](CC(=O)NCc2ccco2)C(=O)N1CC3", "Potency": "inactive"}, {"smiles": "CCC(=O)Nc1ccccc1N1CCN(S(C)(=O)=O)CC1", "Potency": "inactive"}, {"smiles": "CCc1cccc(C)c1NC(=S)N(CCCN1CCN(C)CC1)Cc1cccs1", "Potency": "10 µM (active)"}, {"smiles": "Cc1ccc(-c2cn3cc([N+](=O)[O-])ccc3n2)cc1", "Potency": "3.66 µM (active)"}, {"smiles": "CC1=NN(C(=O)CCc2ccccc2O)C(O)(C(F)(F)F)C1", "note": "(stereo unspecified)", "Potency": "inactive"}, {"smiles": "CCN(CC)CCNc1ccc(Cl)cc1[N+](=O)[O-]", "Potency": "inactive"}, {"smiles": "COCCNCCOCCOc1cccc(OC)c1", "Potency": "inactive"}, {"smiles": "CC(C)C1CCCCC1NC(=O)CN1C(=O)C2=C(CCCC2)C1=O", "note": "(stereo unspecified)", "Potency": "inactive"}, {"smiles": "Oc1ccc(-n2nnnc2SCc2c(F)cccc2Cl)cc1", "Potency": "inactive"}, {"smiles": "C=CCn1c(=O)n(C)c2c(=O)n(C)c(=O)n(C)c21", "Potency": "inactive"}, {"smiles": "CCCN1CCN(C(=O)CCCNC(=O)c2ccc(Cl)cc2)CC1", "Potency": "inactive"}, {"smiles": "N=c1c2c(-c3ccccc3)c(-c3ccccc3)n(Cc3ccccc3)c2ncn1CCCO", "Potency": "5.8 µM (active)"}, {"smiles": "CCOc1ccc2ccccc2c1/C=N/NC(=O)c1c(C)cc(C)[nH]c1=O", "Potency": "inactive"}, {"smiles": "CCN(C(=O)COC(=O)c1c(C)nn(-c2ccccc2)c1Cl)c1c(N)n(Cc2ccccc2)c(=O)[nH]c1=O", "Potency": "inactive"}, {"smiles": "O=C1C(=O)N(CCN2CCOCC2)[C@@H](c2ccccn2)/C1=C(/O)c1ccc(F)cc1", "Potency": "inactive"}, {"smiles": "CCOc1ccc(-c2noc(CCC(=O)NC3CCCC3)n2)cc1OC", "Potency": "inactive"}, {"smiles": "Cc1nc(CN(C)C(=O)CC2C(=O)NCCN2Cc2ccc(F)cc2)cs1", "note": "(stereo unspecified)", "Potency": "inactive"}, {"smiles": "Cc1cc(-c2nnc(SCC(=O)Nc3ccc(F)cc3)n2N)n[nH]1", "Potency": "inactive"}, {"smiles": "Cc1ccc(NC(=O)c2ccccn2)cc1S(=O)(=O)N1CCOCC1", "Potency": "inactive"}, {"smiles": "CSc1ncc(C(=O)Nc2ccc(C)cc2C)c(C)n1", "Potency": "inactive"}, {"smiles": "c1ccc2c(c1)CSc1sccc1C2=C1CCNCC1", "Potency": "6.51 µM (active)"}, {"smiles": "Cc1ccc(C)c(N2CCN(C(=O)CCc3nc(-c4cccc(C(F)(F)F)c4)no3)CC2)c1", "Potency": "inactive"}, {"smiles": "COc1cccc(/C=N/Nc2cc(C)nc(-c3ccccc3O)n2)c1O", "Potency": "5.62 µM (active)"}, {"smiles": "C/C(Cl)=C\\Cn1c(Nc2cccc(C)c2)nc2c1c(=O)n(C)c(=O)n2C", "Potency": "11.6 µM (active)"}, {"smiles": "CC1CCN(C(=O)c2ccc3c(=O)n4c(nc3c2)CCCCC4)CC1", "Potency": "inactive"}, {"smiles": "CCOc1ccc(CN2CCCN(C)CC2)cc1", "Potency": "inactive"}, {"smiles": "CCC(=C/c1sc2ccc3ccccc3c2[n+]1C)/C=C1\\Sc2ccc3ccccc3c2N1C", "Potency": "3.55 µM (active)"}, {"smiles": "CC[C@H]1CN2CCc3cc(OC)c(OC)cc3[C@@H]2C[C@@H]1C[C@H]1NCCc2cc(OC)c(OC)cc21", "Potency": "224 nM (active) and 326 nM (active) and 103 nM (active)"}, {"smiles": "COc1cc(C(=O)NCC(=O)NCCSc2ccc(Br)cc2)cc(OC)c1OC", "Potency": "inactive"}, {"smiles": "C/C(=N\\NC(=O)C1(C)CC1(Br)Br)c1ccc(C)cc1C", "note": "(stereo unspecified)", "Potency": "inactive"}, {"smiles": "Cc1cc(C)nc(N2CCC(C(=O)Nc3ccc4c(c3)OCCO4)CC2)n1", "Potency": "inactive"}, {"smiles": "CCOc1cc(/C=N/NC(=O)OC)ccc1OCCSc1ccc(Cl)cc1", "Potency": "inactive"}, {"smiles": "O=C(CN1C(=O)/C(=C\\c2ccc(C(F)(F)F)cc2)Sc2ccccc21)NCc1ccco1", "Potency": "inactive"}, {"smiles": "CC(=O)Nc1ccc(S(=O)(=O)NNC(=O)CCc2ccccc2)cc1", "Potency": "inactive"}, {"smiles": "COc1ccc(C(=O)Nc2ccnn2C2CCN(Cc3ccncc3)CC2)cc1", "Potency": "inactive"}]}]}
